This note sets out measurements from the supplement of paper PMC12819154, “High-throughput peptide-centric local stability assay extends protein–ligand identification to membrane proteins, tissues and bacteria” (Nature Structural & Molecular Biology, 2025).

Chain of UniProt P60842 (P60842 whole entry): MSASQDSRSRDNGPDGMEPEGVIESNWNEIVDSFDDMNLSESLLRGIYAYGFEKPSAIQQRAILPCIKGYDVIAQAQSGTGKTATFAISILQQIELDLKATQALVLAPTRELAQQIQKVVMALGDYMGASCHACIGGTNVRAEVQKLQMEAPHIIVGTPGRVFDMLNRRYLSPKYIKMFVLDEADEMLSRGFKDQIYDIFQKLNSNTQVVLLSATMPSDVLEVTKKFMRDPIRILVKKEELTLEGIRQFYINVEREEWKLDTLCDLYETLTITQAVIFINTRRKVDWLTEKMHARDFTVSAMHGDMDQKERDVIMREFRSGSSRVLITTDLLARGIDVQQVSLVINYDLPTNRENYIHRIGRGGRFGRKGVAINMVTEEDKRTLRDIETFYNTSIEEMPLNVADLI
Chain of UniProt Q15418 (Q15418 whole entry): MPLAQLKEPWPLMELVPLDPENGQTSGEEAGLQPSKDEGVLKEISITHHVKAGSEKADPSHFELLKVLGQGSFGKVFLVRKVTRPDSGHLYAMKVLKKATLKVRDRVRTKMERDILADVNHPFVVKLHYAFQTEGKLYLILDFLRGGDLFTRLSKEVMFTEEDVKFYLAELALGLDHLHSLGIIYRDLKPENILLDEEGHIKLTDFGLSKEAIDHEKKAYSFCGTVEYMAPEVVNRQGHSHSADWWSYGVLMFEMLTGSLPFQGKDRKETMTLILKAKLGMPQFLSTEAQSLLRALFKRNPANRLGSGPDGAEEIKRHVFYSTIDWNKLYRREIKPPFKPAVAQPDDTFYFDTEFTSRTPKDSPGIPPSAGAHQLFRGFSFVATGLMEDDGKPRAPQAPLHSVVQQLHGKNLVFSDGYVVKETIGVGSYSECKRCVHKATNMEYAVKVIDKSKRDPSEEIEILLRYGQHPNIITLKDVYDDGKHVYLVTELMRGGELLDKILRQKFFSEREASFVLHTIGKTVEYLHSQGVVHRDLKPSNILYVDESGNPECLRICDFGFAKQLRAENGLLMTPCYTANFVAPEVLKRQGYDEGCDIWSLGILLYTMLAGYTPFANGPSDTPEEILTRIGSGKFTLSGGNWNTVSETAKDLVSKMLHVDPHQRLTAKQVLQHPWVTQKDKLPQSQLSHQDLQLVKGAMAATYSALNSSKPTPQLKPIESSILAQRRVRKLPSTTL
Chain of UniProt Q9NYV4 (Q9NYV4 whole entry, looked up): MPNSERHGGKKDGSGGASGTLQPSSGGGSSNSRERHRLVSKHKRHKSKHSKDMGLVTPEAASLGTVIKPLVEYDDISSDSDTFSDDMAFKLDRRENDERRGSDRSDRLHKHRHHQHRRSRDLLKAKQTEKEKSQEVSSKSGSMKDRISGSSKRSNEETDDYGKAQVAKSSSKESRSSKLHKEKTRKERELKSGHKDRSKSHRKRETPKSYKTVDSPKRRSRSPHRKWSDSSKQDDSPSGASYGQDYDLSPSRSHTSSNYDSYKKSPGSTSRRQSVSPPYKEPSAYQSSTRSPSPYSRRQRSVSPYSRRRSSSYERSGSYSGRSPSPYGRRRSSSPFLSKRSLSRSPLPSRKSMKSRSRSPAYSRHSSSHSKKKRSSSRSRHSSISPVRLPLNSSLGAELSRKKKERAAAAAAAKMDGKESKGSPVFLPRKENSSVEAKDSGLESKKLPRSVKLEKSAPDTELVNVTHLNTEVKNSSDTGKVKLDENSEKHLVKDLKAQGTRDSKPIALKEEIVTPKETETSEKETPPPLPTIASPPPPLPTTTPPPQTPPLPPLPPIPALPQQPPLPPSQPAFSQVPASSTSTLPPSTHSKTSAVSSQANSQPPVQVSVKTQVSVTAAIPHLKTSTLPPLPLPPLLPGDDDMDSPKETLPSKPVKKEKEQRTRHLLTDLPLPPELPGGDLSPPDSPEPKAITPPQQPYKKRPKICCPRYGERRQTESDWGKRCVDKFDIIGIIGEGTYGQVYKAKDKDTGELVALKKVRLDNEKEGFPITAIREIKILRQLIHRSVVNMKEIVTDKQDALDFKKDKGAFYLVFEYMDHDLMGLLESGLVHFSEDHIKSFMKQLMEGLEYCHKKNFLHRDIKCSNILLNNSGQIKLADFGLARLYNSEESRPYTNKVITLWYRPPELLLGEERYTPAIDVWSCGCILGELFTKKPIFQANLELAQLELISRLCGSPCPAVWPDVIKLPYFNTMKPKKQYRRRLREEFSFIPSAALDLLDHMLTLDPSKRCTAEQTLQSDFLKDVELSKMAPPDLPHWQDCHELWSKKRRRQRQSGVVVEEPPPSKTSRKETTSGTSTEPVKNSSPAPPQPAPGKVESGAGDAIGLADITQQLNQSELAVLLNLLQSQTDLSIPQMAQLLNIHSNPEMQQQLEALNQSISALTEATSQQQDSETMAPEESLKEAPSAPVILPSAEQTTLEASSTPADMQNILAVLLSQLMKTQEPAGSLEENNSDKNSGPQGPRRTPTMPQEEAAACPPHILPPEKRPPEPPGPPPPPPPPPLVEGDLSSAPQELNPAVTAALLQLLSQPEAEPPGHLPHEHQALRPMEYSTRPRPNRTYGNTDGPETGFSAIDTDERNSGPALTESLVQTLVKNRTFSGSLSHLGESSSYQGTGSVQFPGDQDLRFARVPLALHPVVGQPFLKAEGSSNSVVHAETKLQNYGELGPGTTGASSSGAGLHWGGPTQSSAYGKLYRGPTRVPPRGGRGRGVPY
Chain of UniProt O75385 (O75385 whole entry): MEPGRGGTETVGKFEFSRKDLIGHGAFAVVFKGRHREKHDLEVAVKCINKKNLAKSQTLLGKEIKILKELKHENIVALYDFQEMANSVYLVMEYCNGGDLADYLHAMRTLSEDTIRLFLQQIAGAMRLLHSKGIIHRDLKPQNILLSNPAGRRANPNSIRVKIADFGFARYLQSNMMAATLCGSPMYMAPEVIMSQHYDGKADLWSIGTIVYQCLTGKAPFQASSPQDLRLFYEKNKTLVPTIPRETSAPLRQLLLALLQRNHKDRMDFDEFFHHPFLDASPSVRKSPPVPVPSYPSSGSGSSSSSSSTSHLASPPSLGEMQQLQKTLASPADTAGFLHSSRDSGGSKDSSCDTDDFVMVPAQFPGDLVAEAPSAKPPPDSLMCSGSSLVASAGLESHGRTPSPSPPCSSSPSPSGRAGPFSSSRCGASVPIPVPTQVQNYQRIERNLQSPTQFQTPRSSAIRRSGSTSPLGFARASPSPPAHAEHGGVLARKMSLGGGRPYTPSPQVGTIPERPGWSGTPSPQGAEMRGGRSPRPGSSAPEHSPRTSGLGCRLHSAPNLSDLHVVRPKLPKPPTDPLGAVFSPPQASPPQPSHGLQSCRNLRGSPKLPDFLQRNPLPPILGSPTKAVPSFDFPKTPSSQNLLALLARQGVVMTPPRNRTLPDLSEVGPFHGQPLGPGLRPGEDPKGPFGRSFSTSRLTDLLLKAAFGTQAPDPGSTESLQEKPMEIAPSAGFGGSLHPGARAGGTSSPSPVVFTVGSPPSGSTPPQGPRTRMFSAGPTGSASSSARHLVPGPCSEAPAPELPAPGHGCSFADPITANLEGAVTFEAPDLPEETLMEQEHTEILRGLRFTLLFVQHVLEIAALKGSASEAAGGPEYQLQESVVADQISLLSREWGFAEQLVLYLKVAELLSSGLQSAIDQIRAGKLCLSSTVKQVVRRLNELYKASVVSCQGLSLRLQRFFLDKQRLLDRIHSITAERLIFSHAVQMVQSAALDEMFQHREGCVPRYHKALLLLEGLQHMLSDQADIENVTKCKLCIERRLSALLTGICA
Chain of UniProt P06493 (P06493 whole entry, looked up): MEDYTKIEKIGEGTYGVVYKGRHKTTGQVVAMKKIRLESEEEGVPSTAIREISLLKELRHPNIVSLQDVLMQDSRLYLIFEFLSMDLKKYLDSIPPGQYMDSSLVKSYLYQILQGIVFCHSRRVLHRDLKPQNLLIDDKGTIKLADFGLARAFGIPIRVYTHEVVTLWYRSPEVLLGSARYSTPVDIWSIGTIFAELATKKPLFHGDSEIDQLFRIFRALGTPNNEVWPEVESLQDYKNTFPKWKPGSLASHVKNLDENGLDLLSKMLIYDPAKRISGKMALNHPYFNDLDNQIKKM
Chain of UniProt Q96BR1 (Q96BR1 whole entry): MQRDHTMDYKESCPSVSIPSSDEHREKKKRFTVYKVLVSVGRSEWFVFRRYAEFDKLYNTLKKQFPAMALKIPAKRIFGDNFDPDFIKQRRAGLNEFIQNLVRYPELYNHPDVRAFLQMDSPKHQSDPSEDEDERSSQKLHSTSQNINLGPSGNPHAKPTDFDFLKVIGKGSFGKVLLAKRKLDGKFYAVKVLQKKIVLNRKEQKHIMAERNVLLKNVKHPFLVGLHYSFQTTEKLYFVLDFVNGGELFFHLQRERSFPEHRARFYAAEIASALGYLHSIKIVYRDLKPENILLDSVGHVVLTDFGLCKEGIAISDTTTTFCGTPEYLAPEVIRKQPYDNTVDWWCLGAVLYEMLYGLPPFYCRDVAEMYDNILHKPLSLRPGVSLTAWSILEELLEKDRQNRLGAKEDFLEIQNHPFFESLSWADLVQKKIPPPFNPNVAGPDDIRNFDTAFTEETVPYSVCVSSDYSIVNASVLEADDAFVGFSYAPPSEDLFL
Chain of UniProt P15559 (P15559 whole entry): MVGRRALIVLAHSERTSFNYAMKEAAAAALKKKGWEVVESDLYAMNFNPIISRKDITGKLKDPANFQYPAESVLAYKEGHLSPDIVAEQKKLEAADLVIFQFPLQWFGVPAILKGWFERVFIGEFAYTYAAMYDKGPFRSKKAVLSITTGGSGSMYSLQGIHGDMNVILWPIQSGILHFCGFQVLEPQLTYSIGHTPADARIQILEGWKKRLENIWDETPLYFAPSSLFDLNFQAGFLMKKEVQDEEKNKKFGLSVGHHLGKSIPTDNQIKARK

Compound in the test: CN[C@@H]1C[C@H]2O[C@@](C)([C@@H]1OC)n1c3ccccc3c3c4c(c5c6ccccc6n2c5c31)C(=O)NC4 [staurosporine]
In words: log2 fold change of tryptic peptide abundance, ligand vs vehicle (limited proteolysis) (log2 ratio); higher = more trypsin-susceptible (destabilized). Conditions: ligand concentration: 20 uM; sample: K562 cleared lysate; digestion: 4 min, 22 C (HT-PELSA RT4min, Orbitrap Astral).
In the case of “UniProt P06493 (peptide sequence: HPNIVSLQDVLMQDSR, peptide start residue: 60)”, the log2 fold change is -1.19. The value for “ULK1 (peptide sequence: LFLQQIAGAMR, peptide start residue: 117) (UniProt O75385)” was -1.62; that for “UniProt P51812 (peptide sequence: DILVEVNHPFIVK, peptide start residue: 120)” was -0.86. Regarding “SGK3 (peptide sequence: FYAAEIASALGYLHSIK, peptide start residue: 265) (UniProt Q96BR1)”, the log2 fold change was -1.54. The value for “NQO1 (peptide sequence: SIPTDNQIK, peptide start residue: 263) (UniProt P15559)” was 0.728. For the target “PRPF4B (peptide sequence: QHLCLVFEPLSMNLR, peptide start residue: 761) (UniProt Q13523)”, the log2 fold change is -0.779. With “UniProt Q14004 (peptide sequence: EGFPITAIR, peptide start residue: 765)”, the log2 fold change was -1.01. Next, “UniProt Q9NYV4 (peptide sequence: EIVTDKQDALDFKK, peptide start residue: 791)”: -1.83; “UniProt P60842 (peptide sequence: ATQALVLAPTR, peptide start residue: 100)”: 0.334; “UniProt P45985 (peptide sequence: DIKPSNILLDR, peptide start residue: 229)”: 0.534. “UniProt Q15418 (peptide sequence: DILADVNHPFVVK, peptide start residue: 114)”: the log2 fold change is -1.43.
